The full ranking holds about 1,100 compounds; the median of “Wnt reporter firefly/Renilla luciferase ratio relative to plate median” is about 1.1, and the highest 2% start at about 1.6. What follows is part of a selection rich in the highest values, with near analogues and random picks from the rest.
Test system: HEK293T (UBE3A T485A transfected, BAR Wnt reporter)
Assay: Wnt reporter firefly/Renilla luciferase ratio relative to plate median (fold (linear ratio)); higher = more Wnt/beta-catenin reporter activation
Details: 24 h
In short: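 Using Fugene 6, HEK293T cells in white 384-well plates (4500 cells/well; DMEM, 10% FBS, 37°C, 5% CO2) were transfected with a BAR firefly luciferase Wnt reporter, TK-Renilla and an expression plasmid. After four hours, robots dosed the chemicals at 0.01–100 uM, and a Dual-Glo luciferase readout followed 24 h later. Per-plate median-centred firefly/Renilla ratios gave Wnt activity, while per-plate median-centred raw Renilla signals gave cell health. Four biological replicates were averaged.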

Row | Compound | Wnt reporter firefly/Renilla luciferase ratio (concentration: 0.1 uM) | Wnt reporter firefly/Renilla luciferase ratio (concentration: 1 uM) | Wnt reporter firefly/Renilla luciferase ratio (concentration: 10 uM) | Wnt reporter firefly/Renilla luciferase ratio (concentration: 100 uM) | Wnt reporter firefly/Renilla luciferase ratio (concentration: 0.01 uM)
1 | OCC(O)CO [Glycerol] | 1.1 | 0.905 | 1.05 | 1.04 | –
2 | O=N[O-].[Na+] [Sodium nitrite] | 1.13 | 0.943 | 1.4 | 1.29 | –
3 | C#CCOC(=O)[C@@H](C)Oc1ccc(Oc2ncc(Cl)cc2F)cc1 [Clodinafop-propargyl] | 1.37 | 1.14 | 1.25 | 0.479 | 1.28
4 | COc1cc2c3c(n(CCCn4ccnc4)c(=O)c2cc1OC)-c1cc2c(cc1C3=O)OCO2.Cl | 0.457 | 0.72 | 0.631 | 0.938 | 1.15
5 | CCOC(=O)C(C)Oc1ccc(Oc2nc3ccc(Cl)cc3o2)cc1 (stereo not given) [Fenoxaprop-ethyl] | 1.37 | 0.888 | 0.884 | 0.813 | 1.14
6 | CCCCCCCCCCCCc1ccccc1S(=O)(=O)O [Dodecylbenzenesulfonic acid] | 1.14 | 1.13 | 1.2 | 1.04 | –
7 | Cc1oc2c(NC(=O)c3c(Cl)cccc3Cl)cccc2c1C(C)(C)O | 1.01 | 1.14 | 0.7 | – | –
8 | O=C(O)C1(C(=O)Nc2ccc(Cl)cc2Cl)CC1 [Cyclanilide] | 1.6 | 1.16 | 1.53 | 0.874 | 1.46
9 | CCCCOC(=O)C(C)Oc1ccc(Oc2ccc(C(F)(F)F)cn2)cc1 (stereo not given) [Fluazifop-butyl] | 1.71 | 1.15 | 1.54 | 1.13 | 1.15
10 | Sc1nc2ccccc2s1 [2-Mercaptobenzothiazole] | 1.39 | 1.62 | 1.3 | 1.69 | –
11 | COc1ccc(S(=O)(=O)N2C(=O)[C@@](c3ccccc3OC)(N3C[C@H](O)C[C@H]3C(=O)N(C)C)c3cc(Cl)ccc32)c(OC)c1 [Nelivaptan] | 1.09 | 0.857 | 0.612 | 0.355 | –
12 | CC(C)=CCC/C(C)=C\CO [(2Z)-3,7-Dimethylocta-2,6-dien-1-ol] | 1.17 | 0.941 | 1.5 | 1.03 | –
13 | CCSC(=O)N(CC(C)C)CC(C)C [Butylate] | 1.31 | 1.21 | 1.71 | 0.486 | 1.05
14 | CCCCCCCCCCCCOS(=O)(=O)[O-].[Na+] [Sodium dodecyl sulfate] | 1.32 | 0.99 | 1.05 | 0.875 | –
15 | CC(=O)OCCOCCOCCOC(C)=O [Triethylene glycol diacetate] | 1.25 | 1.16 | 1.07 | 1.26 | –
16 | CNCc1ccc(NC(=O)c2c[nH]c3c2C(=O)CCC3)cc1 | 1.24 | 1.06 | 1.69 | 0.318 | –
17 | CC/C(=C(\c1ccccc1)c1ccc(OCCN(C)C)cc1)c1ccccc1.O=C(O)CC(O)(CC(=O)O)C(=O)O [Tamoxifen citrate] | 0.922 | 0.964 | 0.891 | 1.01 | –
18 | OCCO [Ethylene glycol] | 1.37 | 1.07 | 1.12 | 1.27 | –
19 | CC(C)c1cccc(C(C)C)c1N1C(=O)c2ccc(O)cc2C1=O | 1.19 | 1.17 | 0.259 | – | –
20 | CC(=O)c1ccccc1 [Acetophenone] | 1.48 | 1.03 | 1.27 | 1.46 | –

Row | Compound | Wnt reporter firefly/Renilla luciferase ratio (concentration: 0.1 uM) | Wnt reporter firefly/Renilla luciferase ratio (concentration: 1 uM) | Wnt reporter firefly/Renilla luciferase ratio (concentration: 10 uM) | Wnt reporter firefly/Renilla luciferase ratio (concentration: 100 uM) | Wnt reporter firefly/Renilla luciferase ratio (concentration: 0.01 uM)
21 | O=C(CCCCCCC(=O)Nc1ccccc1)NO [Vorinostat (SAHA)] | 1.23 | 1.05 | 3.08 | – | 1.33
22 | O=[N+]([O-])C(CO)(CO)CO [2-(Hydroxymethyl)-2-nitro-1,3-propanediol] | 0.982 | 1.11 | 1.27 | 1.27 | –
23 | CCCCC(CC)COC(=O)CCCCCCCC(=O)OCC(CC)CCCC (stereo not drawn) [Bis(2-ethylhexyl) nonanedioate] | 1.04 | 0.979 | 1.33 | 1.24 | –
24 | CN1C(=O)CC[C@H]1c1cccnc1 [Cotinine] | 0.928 | 0.981 | 1.03 | 1.13 | –
25 | COC(=O)c1ccccc1C(=O)O [Monomethyl phthalate] | 1.05 | 1.09 | 1.11 | 1.4 | 1.05
26 | CC1COc2c(N3CCN(C)CC3)c(F)cc3c(=O)c(C(=O)O)cn1c23 (stereo not given) [Levofloxacin] | 1.2 | 1.05 | 1.11 | 1.45 | 1.21
27 | NS(=O)(=O)c1cc2c(cc1Cl)NCNS2(=O)=O [Hydrochlorothiazide] | 1.41 | 1.17 | 1.12 | 1.32 | –
28 | Cc1cc2c(cc1C(F)(F)F)N(C(=O)Nc1ccc(Oc3cccnc3C)nc1)CC2.Cl | 1.03 | 1.4 | 0.768 | 0.554 | –
29 | OC(Cn1cncn1)(Cn1cncn1)c1ccc(F)cc1F [Fluconazole] | 1.15 | 0.884 | 1.33 | 1.25 | –
30 | c1ccc2cc3c(ccc4ccccc43)cc2c1 [Benz(a)anthracene] | 1 | 0.949 | 1.29 | 0.737 | –
31 | O=C(NO)C1(NS(=O)(=O)c2ccc(Oc3ccc(F)cc3)cc2)CCOCC1 | 1.18 | 0.992 | 0.736 | 0.244 | –
32 | CCOC(=O)C(C)Oc1ccc(Oc2cnc3cc(Cl)ccc3n2)cc1 (stereo not given) [Quizalofop-ethyl] | 1.1 | 1.03 | 1.09 | 0.981 | 0.779
33 | Cc1ccccc1Cl [2-Chlorotoluene] | 0.964 | 0.931 | 1.37 | 1.44 | –
34 | CCOCCOCCO [2-(2-Ethoxyethoxy)ethanol] | 0.833 | 1.24 | 0.948 | 1.26 | –
35 | CCCCOC(=O)CCCCCCCCC(=O)OCCCC [Dibutyl decanedioate] | 0.951 | 0.896 | 0.802 | 2.33 | –
36 | CNC(=O)[C@H]1O[C@@H](n2cnc3c(NCc4cc(Cl)ccc4OCc4cc(C)no4)ncnc32)[C@H](O)[C@@H]1N | 0.941 | 1.17 | 1.13 | 1.06 | –
37 | CC(=O)O [Acetic acid] | 1.13 | 1.09 | 1.46 | 1.17 | –
38 | CCN(Cc1c(F)cccc1Cl)c1c([N+](=O)[O-])cc(C(F)(F)F)cc1[N+](=O)[O-] [Flumetralin] | 1.65 | 1.11 | 0.843 | 0.851 | 1.23
39 | CC(=O)c1ccc2c(c1)[C@H](NC(=O)c1ccc(F)cc1)[C@@H](O)C(C)(C)O2 [Carabersat] | 1.27 | 1.07 | 1.04 | 1.43 | –
40 | NC(=O)N1c2ccccc2C=Cc2ccccc21 [Carbamazepine] | 1.35 | 0.977 | 0.997 | 0.929 | –

Row | Compound | Wnt reporter firefly/Renilla luciferase ratio (concentration: 0.1 uM) | Wnt reporter firefly/Renilla luciferase ratio (concentration: 1 uM) | Wnt reporter firefly/Renilla luciferase ratio (concentration: 10 uM) | Wnt reporter firefly/Renilla luciferase ratio (concentration: 100 uM) | Wnt reporter firefly/Renilla luciferase ratio (concentration: 0.01 uM)
41 | CC(C)(C)c1ccccc1 [tert-Butylbenzene] | 1.01 | 0.913 | 0.895 | 1.16 | –
42 | CS(=O)(=O)c1ccc([C@@H](C[C@H]2CCC(=O)C2)C(=O)Nc2cnccn2)cc1Cl [Piragliatin] | 1.03 | 0.959 | 1.02 | 1.3 | –
43 | CCCCCCCCO [1-Octanol] | 0.948 | 0.949 | 1.11 | 1.09 | –
44 | CCCCCCCCCCCCCCCCOS(=O)(=O)[O-].[Na+] [Sodium hexyldecyl sulfate] | 0.784 | 1.09 | 0.931 | 1.7 | –
45 | CCCCOC(=O)[C@@H](C)Oc1ccc(Oc2ccc(C(F)(F)F)cn2)cc1 [Fluazifop-P-butyl] | 0.832 | 1.04 | 1.09 | 1.67 | 0.757
46 | CCCCCCCCOC(=O)c1cc(O)c(O)c(O)c1 [Octyl gallate] | 1.25 | 1.3 | 0.702 | 0.614 | –
47 | CCOC(=O)COc1ccc2c(c1)CC(NCC(O)c1cccc(Cl)c1)CC2.Cl (stereo not given) | 1.06 | 1.18 | 1.15 | 1.19 | –
48 | CS(=O)(=O)O.Cc1nccn1-c1ccc(Sc2cccc(C3(C(N)=O)CCOCC3)c2)cc1 | 1.01 | 0.73 | 0.387 | 0.282 | –
49 | CC(=O)OC1CC(C)OC(C)O1 (stereo not given) [Dimethoxane] | 1.1 | 0.976 | 0.952 | 0.736 | –
50 | O=C(N[C@@H](Cc1ccccc1)[C@@H](O)C(=O)N1C[C@@H](O)[C@@H](O)C1)c1cc2cc(Cl)ccc2[nH]1 [Ingliforib] | 1.29 | 1.69 | 0.888 | 0.353 | –
51 | Cc1ccc(C(C)C)c(O)c1 [Thymol] | 0.988 | 1.09 | 1.29 | 1.08 | –
52 | CC[C@@H]1C[C@H](N(Cc2cc(C(F)(F)F)cc(C(F)(F)F)c2)C(C)=O)c2cc(C(F)(F)F)ccc2N1C(=O)OC(C)C | 0.973 | 1.26 | 1.2 | 1.01 | –
53 | Nc1nc(=O)c2nc(CNc3ccc(C(=O)N[C@@H](CCC(=O)O)C(=O)O)cc3)cnc2[nH]1 [Folic acid] | 1.38 | 1.01 | 0.97 | 1.26 | –
54 | [Cl-].c1ccc(C[n+]2cccc3ccccc32)cc1 [1-Benzylquinolinium chloride] | 0.993 | 0.903 | 1.05 | – | –
55 | C=C(C)C(=O)OCCC(F)(F)C(F)(F)C(F)(F)C(F)(F)C(F)(F)C(F)(F)F [Tridecafluorohexylethyl methacrylate] | 1.03 | 1.12 | 1.06 | 1.16 | –
56 | O=C(OCCCCCCOC(=O)c1ccccc1)c1ccccc1 [Hexane-1,6-diyl dibenzoate] | 0.955 | 0.846 | 1.01 | 1.37 | –
57 | CCCCCCC(=O)O [Heptanoic acid] | 1.02 | 1.15 | 1.07 | 0.917 | –
58 | O=c1ccn(C2OC(COP(=O)(O)OP(=O)(O)OP(=O)(O)O)C(O)C2O)c(=O)[nH]1 (stereo not given) | 1.13 | 1.15 | 1.07 | 1.94 | 1.43
59 | O=C(O)/C=C/C(=O)O.O=C1c2ccccc2C(=O)N1CCc1noc(-c2ccc(CN3CCCCCC3)s2)n1 | 1.17 | 1.07 | 0.907 | 0.252 | –
60 | CCCN(CCC)C(=O)SCC | 1.22 | 0.859 | 1.3 | 1.09 | 1.35

Source: the supplement of paper PMC9254222
